VACV Venus inh = inhibitors of vaccinia virus (Venus reporter). Vaccinia virus Venus reporter expression, fluorescence. Potency, µM (top dose mostly 36.5 µM), for inactives: at the top dose activity change, negative = inhibition, actives largely listed as inhibitors. 0.46% of 330,000 active. AID 720580; calls by dose curve; tested in A549 cells; also: nearly all actives have a fitted effect of over 30% in size
AMA1-RON2 inh = disrupts binding of P. falciparum AMA1 to RON2 | AlphaScreen AMA1-biotinylated RON2 peptide binding | Potency, µM (highest dose often 58.2 µM), inactives show at the highest dose activity change, negative = inhibition, hits mostly inhibitors | 0.2% of 360,000 active;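 also: 0% = vehicle wells and -100% = peptide control; nearly all actives have a fitted effect of over 45% in size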
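AMA1 (3D7) with his tag at 25 nM final met compounds first, then biotinylated RON2 peptide at 25 nM; detection used donor plus acceptor beads, 10 µg/mL apiece, read by AlphaScreen after 30 min at room temperature.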
Vaccinia mCherry = vaccinia inhibition (mCherry reporter); Potency, µM (highest dose often 36.5 µM), for inactives: top-dose activity change, negative = inhibition, usual class: inhibitors; 0.63% of 310,000 active; Vaccinia virus mCherry reporter infection, fluorescence; calls by dose curve; tested in A549 cells; also: nearly all actives have a fitted effect of over 35% in size
Pf growth 48h = P. falciparum growth inhibition at 48 hours (one generation); P. falciparum luciferase growth in erythrocytes, 48 h; Potency, µM (titrated, usually from 28.7 µM), for the others: at the top dose activity change, negative = inhibition, most hits filed as inhibitors; 5.9% of 310,000 active; AID 504832
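Erythrocytes infected with P. falciparum carrying an integrated firefly luciferase reporter (2% hematocrit, 0.1% parasitemia final) were exposed to compounds in RPMI 1640 with 0.5% Albumax at 37 C, 5% CO2. Growth inhibition was scored as reduced luminescence.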
Pf growth 96h = P. falciparum growth inhibition at 96 hours | Potency, µM (doses to about 28.7 µM), for inactives: at the top dose activity change, negative = inhibition, hits mostly inhibitors | 6.9% of 320,000 active | P. falciparum luciferase reporter growth, 96 h
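96 h incubation, 37 C, 5% CO2, of luciferase-reporter P. falciparum-infected RBCs (2% hematocrit, 0.05% parasitemia final) with test compounds; endpoint luminescence.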
An asterisk follows results filed as active; i = inactive; ? = inconclusive; nt = not tested or not shown; [ ] = remark or other dose. This is a sample that favours compounds with a hit; in the whole collection about 8.7% have one here. Unless noted, calls follow the shape of the dose curve; as a rule, active = well fitted curve in the direction sought with a large enough effect; inconclusive = small, poorly fitted or top-dose-only effect, or another doubt; inactive = no such curve, though single readings can be large; an effect the other way counts as inactive or inconclusive. Unless noted, % is scaled to controls: 0 for no effect and ±100 for the full control effect; potency is read from the fitted curve at half-maximal effect.

SMILES | VACV Venus inh | AMA1-RON2 inh | Vaccinia mCherry | Pf growth 48h | Pf growth 96h
COc1cccc(NC(=O)c2ccc(N3C(=O)C4CC=C(C)CC4C3=O)cc2)c1 (centres undefined) | nt | 0% | nt | 18% | 1.5µM*
CCN1CCN(c2ccc(S(=O)(=O)N3CCOCC3)cc2NC(=O)c2ccc(Cl)cc2Cl)CC1 | -16% | 3% | ? | 13µM* | ?
CCOC(=O)[C@H]1[C@H]2COc3ccc(OC)cc3[C@@H]2N2C(=O)CN(Cc3ccco3)C(=O)[C@@]12C | -12% | 0% | i | ? | ?
COc1ccc(Cl)cc1-c1cc(C(=O)Nc2ccccc2)[nH]n1 | -8% | -3% | i | nt | nt
CC(Oc1ccc(-c2ccccc2)c(F)c1)c1ccn(S(=O)(=O)c2ccc(Br)cc2)n1 (centres undefined) | nt | -7% | nt | ? | 10µM*
CCc1ccc(NC(=O)C2CCCN2c2nn3c(=O)cc(C)nc3s2)cc1 (centres undefined) | -15% | 0% | -6% | -3% | 13µM*
O=C(Cc1cccs1)NC1CC(=O)N(c2ccccc2)C1 (centres undefined) | -5%[7.34 µM] | nt | 0%[7.34 µM] | nt | nt
CC1CN(c2nc3ccccn3c(=O)c2/C=C(\C#N)C(N)=O)CC(C)O1 (centres undefined) | 7% | -4% | i | 26% | 58%
O=C(NCc1ccco1)c1ccc(S(=O)(=O)N2CCCCCC2)cc1 | nt | 3% | nt | 8.3µM* | 10µM*
CC1CCc2c(sc(NC(=O)c3cc4nc(-c5ccc(Cl)cc5)cc(C(F)(F)F)n4n3)c2C#N)C1 (centres undefined) | 1% | nt | -5% | nt | nt
CCOC(=O)c1ccc(Oc2nc(NC)nc(SC)n2)cc1 | -11% | -6% | -2% | 3.7µM* | nt
N/C(=C\C(=O)c1cc(Cl)ccc1O)C(Cl)(Cl)Cl | ? | -1% | -29% | 2.9µM* | 10µM*
CCc1nc2c(c(=O)c3ccccc3n2C)c(=O)n1C1CCCCCC1 | ? | 0% | -11% | ? | ?
CCOC(=O)C1(CCCc2ccccc2)CCN(Cc2nccn2CC)CC1 | -2% | 6% | -2% | 10µM* | ?
CC(=O)Oc1ccccc1C(=O)O | -8% | -26% | -12% | -1% | 2%
CCCOc1ccc(C(=O)NNC(=S)NC(=O)c2cccs2)cc1 | ? | 62% | 10µM* | ? | ?
Cc1ccc(-c2nnc(Nc3ccc(C(=O)N(C)C)cc3)c3ccccc23)cc1S(=O)(=O)NCC1CCCO1 (centres undefined) | -16% | -26% | -15% | 2.3µM* | ?
N#C/C(=C/c1ccc(Br)o1)C(N)=S | nt | nt | nt | ? | 12µM*
CC(=O)c1ccc(F)c(-c2cc(C)cc3c2OC(CNC(=O)c2cccnc2)C3)c1 (centres undefined) | -14% | nt | -14% | nt | nt
CCS(=O)(=O)N1CCC(C(=O)NCc2ccccc2OC)CC1 | -8% | 13% | -9% | -9% | -15%
Cc1ccccc1C(=O)N1CCC(N2CCN(Cc3ccc(F)cc3)C(=O)C2=O)CC1 | 1% | nt | -10% | nt | nt
CCOC(=O)N1CCN(CC(=O)Nc2ccc(Oc3ccccc3)cc2)CC1 | -11% | -1% | i | 7.4µM* | nt
CC(=O)Nc1ccc(NC(=O)Nc2ccccc2C)cc1 | nt | -7% | nt | 58% | 26%
CC(=O)c1c(N2CCCC2)[nH]c(-c2ccccc2)nc1=S | -18% | 37% | -23% | nt | ?
COc1ccc(C2c3ccc4ccccc4c3Oc3ncn(CCCN(C)C)c(=N)c32)cc1 (centres undefined) | ? | -3% | ? | 1.7µM* | 1.7µM*
O=C(NCC(c1ccc(F)cc1)N1CCOCC1)c1cc(F)c(F)c(F)c1F (centres undefined) | -2% | 40% | -3% | 0% | -10%
COc1ccc(C)cc1NC(=O)C(c1ccccc1)N1CCN(CC(=O)NC2CC2)CC1 (centres undefined) | -19% | -23% | i | 2.3µM* | 2.1µM*
O=P(CCCCCCCCCP(=O)(c1ccccc1)c1ccccc1)(c1ccccc1)c1ccccc1 | 16µM* | -6% | ? | 1.3µM* | nt
CCN1CC=C2C(C#N)=C(N)C(C#N)(C#N)C(CCc3ccccc3)C2C1 (centres undefined) | nt | 0% | nt | 10µM* | 10µM*
